IL-1B inflam inh: inflammasome signaling inhibition, IL-1 beta readout. THP-1 LPS/ATP IL-1B secretion, AlphaLISA, 16 h; stronger effect = lower value. activity change, % at 57.5 µM. hit rate 4.7% among 360,000; in the data active = activity change below about -50%; inconclusive = mostly about -30% to -49%
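Secreted IL-1B measured by AlphaLISA bead assay after 16 h compound exposure of THP-1 cells; compounds (final up to 57.5 uM) added 1 h before LPS (250 ng/mL) and ATP (1.25 mM) stimulation; lower signal means less secretion.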
DT40 TDP1 no CPT: qHTS for Inhibitors of human tyrosyl-DNA phosphodiesterase 1 (TDP1): qHTS in cells in absence of CPT; DT40 Tdp1-/- hTDP1 cells, no CPT, ATP luminescence, 48 h; Potency, µM (top dose mostly 46.2 µM), usual class: inhibitors; hit rate 15% among 420,000; AID 686978, 2013; note: nearly all actives have a fitted effect of over 55% in size
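Growth of hTDP1-complemented DT40 Tdp1-knockout cells is measured by ATP luminescence after at least 48 hr compound exposure at 37 °C, with DMSO substituting for the 20 nM CPT used in the parallel screen.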
HT1080 IDH1KD tx: toxicity to HT-1080 IDH1 knockdown cells (counter line). HT-1080 IDH1 knockdown viability, ATP luminescence, 48 h. Potency, µM (series often up to 46.1 µM), most hits filed as cytotoxic. hit rate 2% among 360,000
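Cytotoxicity counter-line: IDH1KD HT-1080, 48 h, CellTiter-Glo. Curves classed by r2, magnitude and activity.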
HT1080NT lethal: kills 2HG-producing HT-1080-NT fibrosarcoma cells; hit rate 1.6% among 360,000; Potency, µM (highest dose often 46.1 µM), usual class: cytotoxic; HT-1080-NT fibrosarcoma viability, CellTiter-Glo ATP luminescence, 48 h; AID 686970;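 note: NT is the 2HG producing partner of a matched IDH1 knockdown line; nearly all actives have a fitted effect of over 55% in size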
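Viability by CellTiter-Glo luminescence after 48 h compound exposure at 37C of HT-1080-NT cells (750/well, RPMI, 5% FBS). % activity scaled between DMSO wells and medium-only wells, then curve-fitted and categorized by curve class.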
TDP1 cell CPT: growth inhibition of DT40 Tdp1-/-;hTDP1 cells with camptothecin (screen for TDP1 inhibitors); Potency, µM (series often up to 46.2 µM), actives largely listed as inhibitors; chicken DT40 Tdp1-/-;hTDP1 cells + 20 nM CPT, ATP luminescence, 48 h; hit rate 12% among 420,000; note: nearly all actives have a fitted effect of over 55% in size
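Chicken DT40 Tdp1-/- cells complemented with human TDP1, 400 cells/well, exposed to compounds plus 20 nM camptothecin for at least 48 h at 37 C; viability read as ATP content by CellTiter-Glo luminescence.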
Hits are given with their value; . = inactive; ? = inconclusive; / = not tested or not shown; ! = not confirmed by another sample. Sampled rows, rich in hits. Any-hit rate of the full collection: about 19%. Unless noted, calls come from the whole dose curve; as a rule, active = well fitted curve in the direction sought with a large enough effect; inconclusive = small, poorly fitted or top-dose-only effect, or another doubt; inactive = no such curve, though single readings can be large; an effect the other way counts as inactive or inconclusive.

SMILES | IL-1B inflam inh | DT40 TDP1 no CPT | HT1080 IDH1KD tx | HT1080NT lethal | TDP1 cell CPT
CCN(CC)c1cnn(C/C(=N\OC)c2ccc(Cl)cc2)c(=O)c1Br | . | ? | . | . | ?
COc1ccc(NS(=O)(=O)c2ccc3c(c2)N(C(C)=O)CCS3)cc1 | . | ? | . | . | ?
CC(=O)c1c(C)oc2c1cc(NS(=O)(=O)c1ccc(C(C)(C)C)cc1)c1ccccc12 | / | 20.6µM | / | / | ?
O=S(=O)(c1cc(F)ccc1F)N1CCN(C2CCCCC2)CC1 | . | ? | . | . | .
COc1ccc(Oc2nc3c(c(=O)n(C)c(=O)n3C)n2Cc2ccc(Cl)cc2Cl)cc1 | / | 21µM | / | / | ?
Cc1ccc(NC(=O)CSc2nnc(NC(=O)NC3CCCCC3)s2)cc1 | / | ? | / | / | .
Cn1c(=O)c2c(ncn2Cc2cccc(Cl)c2)n(C)c1=O | . | ? | . | ? | ?
COc1cccc(CNC(=O)C2CCC(=O)N(CC3CCCCC3)C2)c1OC (stereo not drawn) | . | . | . | . | .
CCc1ccc(OCCNC(=O)c2ccccc2SCc2ccccc2)cc1 | . | 20.6µM | ? | . | ?
O=C(OCc1nnc(-c2ccccc2)o1)c1cc(S(=O)(=O)N2CCOCC2)c(Cl)cc1Cl | -101.2 | 7.31µM | ? | . | 20.6µM
CC(=O)Nc1ccc(NC(=O)C2CC(=O)N(c3ccccc3Cl)C2)cc1 (stereo not drawn) | . | . | . | . | .
Cc1ccc(N2C(=O)c3cccc4c(N)ccc(c34)C2=O)c2cccnc12 | . | 0.021µM | 0.0073µM | 0.021µM | 0.0082µM
O=C(COCc1cc(-c2cccs2)on1)N1CCN(c2cccc(Cl)c2)CC1 | / | 11.6µM | / | / | 23.1µM
CN1CCN(c2ncnc3ccc(-c4cccc(NS(C)(=O)=O)c4)cc23)CC1 | / | 6.51µM | / | / | 3.66µM
COc1cccc(Cn2c3ccc(NC(=O)CC(C)C(F)(F)F)cc3c(=O)n2C)c1 (stereo not drawn) | . | ? | . | . | ?
CN(C)CCCCCCNc1cc(N2CCN(C)CC2)ncn1 | / | . | / | / | .
CC1CCc2cc(F)cc3c(O)c(C(=O)NCCN(C)C)c(=O)n1c23 (stereo not drawn) | ? | 18µM | . | ? | 21µM
CC(=O)Nc1ccc(CN(C)c2c(C)nc3ccc(C(=O)N(C)Cc4ccccc4)cn23)cc1 | . | 16µM | . | . | ?
CCCCCCCCCCOC(=O)Cn1c(COc2ccc(OC)cc2)[n+](C)c2ccccc21 | -108! | 2.6µM | 13µM | 21µM | 2.6µM
CCCCOc1ccc(C2=NC(c3cccs3)=Nc3ccc(OC)cc3N2)cc1 | / | ? | / | / | .
Cc1ccc(S(=O)(=O)N(c2ccc(Br)cc2)C2C=CS(=O)(=O)C2)cc1 (stereo not drawn) | . | . | . | . | .
COc1ccccc1NC(=O)COc1ccc(C(F)(F)F)cc1[N+](=O)[O-] | . | 18.4µM | . | . | ?
Cc1ccc(-n2ccnc2SCC(=O)c2c(N)n(C3CC3)c(=O)[nH]c2=O)cc1C | . | . | . | . | .
Cc1ccc(NC(=S)NCc2ccc(Cl)cc2)c(C)c1 | . | ? | . | . | ?
CCN(CC)CCNC(=O)c1ccc(NC(=O)Nc2cccc3ccccc23)cc1 | . | . | . | . | .
SMILES | IL-1B inflam inh | DT40 TDP1 no CPT | HT1080 IDH1KD tx | HT1080NT lethal | TDP1 cell CPT
N/C(=N\c1nc2c(c(=O)[nH]1)CCCC2)Nc1ccccc1Sc1ccccc1 | . | 20µM | . | . | 11µM
COc1ccc(C2=NS(=O)(=O)N(C)C(C(=O)NC3CCCC3)=C2)cc1 | . | ? | . | . | .
COc1ccc(S(=O)(=O)Nc2cccc(-c3ccc(N4CCCC4)nn3)c2)c(OC)c1 | / | . | / | / | ?
O=S1(=O)CCOCCN1Cc1ccccc1 | . | . | . | . | .
O=C(/C=C/c1ccccc1)Nc1cccc(C(=O)NC2CC2)c1 | -64.1 | . | . | . | .
COc1ccc(-c2noc(CCCC(=O)NC3CCCCC3)n2)cc1 | . | 23.1µM | ? | . | 20.6µM
CCN(Cc1ccccc1)Cc1c(O)ccc2c(=O)c(-c3ccc(Cl)cc3)coc12 | / | 21µM | / | / | ?
CC(=O)c1ccc(OCC(=O)N(CCC2=CCCCC2)c2c(N)n(Cc3ccccc3)c(=O)[nH]c2=O)cc1 | . | ? | . | . | 23.1µM
O=C(c1ccccc1)c1sc(N2CCCCCC2)nc1-c1ccccc1 | . | 14.6µM | . | . | ?
O=C(Nc1ccc(Cl)cc1)N1CCC(c2nc(-c3ccc(F)cc3)no2)CC1 | ? | 11µM | ? | ? | 10µM
CCOC(=O)C1=C(C)NC(=O)/C1=C\N(C)C | . | . | . | . | .
COc1cc(NC(=O)c2ccc(N3CC4CC(C3)c3cccc(=O)n3C4)c(NC(=O)c3ccncc3)c2)cc(OC)c1OC (stereo not drawn) | ? | . | . | . | .
COc1ccc(-c2noc(CN(C(=O)c3ccccc3Cl)C(C)C)n2)cc1 | / | 18µM | / | / | 26µM
COc1ccc(OC)c(C(C)NC(=O)c2ccco2)c1 (stereo not drawn) | . | ? | . | ? | 23.1µM
CC1CCCCC1NC(=O)c1cccc(S(=O)(=O)N2CCN(Cc3ccccc3)CC2)c1 (stereo not drawn) | . | 21µM | . | . | 16µM
C=CCSc1nc(N)c(C(=O)Nc2ccccc2OC)cc1C(=O)Nc1ccccc1 | . | 8.2µM | . | . | 8.2µM
Cc1[nH]c2ccccc2c1Cc1nnc(SCc2ccccc2)o1 | . | ? | . | . | ?
O=c1oc(-c2cccs2)nc2sc3c(c12)CCCC3 | . | . | . | . | .
Cc1ccc(NC(=O)[C@@H]2CCCN2S(=O)(=O)c2ccc(Cl)cc2)cc1 | . | ? | . | . | 21µM
Cc1ccc(-c2cn3c(n2)sc2cc(C(=O)NCCCN4CCCCCC4)ccc23)cc1 | / | 1.64µM | / | / | 1.64µM
O=[N+]([O-])c1c(Nc2ccc(O)cc2)cc(Cl)c2nonc12 | -101.5 | 1.3µM | 5.8µM | 9.2µM | 1.3µM
Cc1cc(=O)oc2c(C)c(OCC(=O)NC3CCN(Cc4ccccc4)CC3)ccc12 | ? | ? | . | . | ?
C[C@H](CO)N1C[C@H](C)[C@H](CN(C)S(=O)(=O)c2ccc(F)cc2)OCc2cnnn2CCCC1=O | . | . | . | . | .
CCCCCCN1C[C@H](n2cc(C3CC3)nn2)[C@@H](O)C[C@@H]1c1ccc(OC)cc1 | . | 21µM | . | . | ?
Cc1ccc(-n2nc3c(N4CCC(C(=O)NCc5ccccc5C)CC4)nnc(C)c3c2C)cc1 | -92.2 | ? | 8.2µM | 7.31µM | 13µM
O=C(CCC1CCN(Cc2nccs2)CC1)Nc1ccccc1 | . | ? | . | . | .
CC(C)Cc1nnc(NC(=O)CCC(=O)N2CC(C)CC(C)C2)s1 (stereo not drawn) | . | . | . | . | .
Cc1ccc(NC(=O)C2C(c3ccccc3)C=CC(c3ccccc3)C2C(=O)O)cc1 (stereo not drawn) | . | 21µM | . | . | 29µM
NC(=S)Nc1cc(Cl)ccc1Cl | . | 13µM | . | . | 14.6µM
COc1cc(C)c(CN2CCN(S(=O)(=O)c3ccc(Cl)s3)CC2)cc1OC | . | ? | . | . | ?

Assay outcomes as filed in PubChem BioAssay.
